CHO-K1 Ca ag: M1 agonist counterscreen hit in parental CHO-K1 cells; Fluo-8 calcium fluorescence; scaled to maximal ATP response, vehicle zero; activation, % at 3 µM; 360,000 compounds, 0.48% hits; AID 602248; in the data active = activation above about 15%;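 note: untransfected CHO-K1 host cells lacking M1 receptor as counterscreen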
CHRM1 agonist: human M1 muscarinic receptor agonism | P11229 | CHO-K1 hM1, Fluo-8 calcium fluorescence, agonist mode; 0% DMSO, 100% acetylcholine EC100 | activation, % at 3 µM | 360,000 compounds, 0.33% hits | AID 588814;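 active = activation above the run's mean compound activation plus 3 SD, cut at about 16% in these data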;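 note: peak over basal fluorescence ratio within a 140 s kinetic read after compound addition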
Target sequence (P11229 whole entry, looked up): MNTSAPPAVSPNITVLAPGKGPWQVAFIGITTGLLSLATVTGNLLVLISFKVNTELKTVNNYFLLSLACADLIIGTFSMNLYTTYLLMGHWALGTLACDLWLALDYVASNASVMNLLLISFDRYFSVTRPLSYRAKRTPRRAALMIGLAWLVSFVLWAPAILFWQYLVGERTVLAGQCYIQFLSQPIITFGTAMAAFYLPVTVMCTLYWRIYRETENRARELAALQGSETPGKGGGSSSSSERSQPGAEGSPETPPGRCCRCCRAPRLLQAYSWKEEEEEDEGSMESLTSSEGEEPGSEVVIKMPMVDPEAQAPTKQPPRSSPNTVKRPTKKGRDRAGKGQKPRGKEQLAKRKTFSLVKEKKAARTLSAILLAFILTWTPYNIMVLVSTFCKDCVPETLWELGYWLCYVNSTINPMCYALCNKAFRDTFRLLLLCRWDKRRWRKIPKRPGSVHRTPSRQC
CHRM1 PAM: potentiates human M1 receptor response to acetylcholine | P11229 | CHO-K1 hM1, Fluo-8 calcium fluorescence, ACh EC20; 0% = ACh EC20, 100% = maximal ACh | activation, % at 3 µM | 360,000 compounds, 0.088% hits | AID 588819; in the data active = activation above about 19%, passing the limit was not always enough
M1 antag: human CHRM1 antagonism; P11229; CHO-K1 hM1, Fluo-8 calcium fluorescence, ACh EC80 antagonist; inhibition, % at 3 µM; 360,000 compounds, 1.3% hits; AID 588852;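 active = percent inhibition above its own plate's cutoff, namely the mean of that plate's compound wells plus 3 SD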;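 note: peak over basal fluorescence ratio during 140 s after agonist addition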
CHO-K1 Ca antag: M1 antagonist counterscreen hit in parental CHO-K1 cells | 360,000 compounds, 0.6% hits | AID 602250 | ATP-induced calcium, Fluo-8 fluorescence | inhibition, % at 3 µM;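 active = inhibition above a per-plate cutoff, the plate's mean sample inhibition plus 3 SD, cut at about 24% in these data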
CHO-K1 Ca PAM: nonselective activator or artifact in parental CHO-K1 calcium assay; ATP EC20, Fluo-8 calcium fluorescence; 0% at ATP EC20, 100% at ATP max; activation, % at 3 µM; AID 602247; 360,000 compounds, 0.02% hits;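 active = activation above the run cutoff, the mean activation of all test compounds plus 3 SD, cut at about 40% in these data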;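 note: peak over basal fluorescence ratio in a 140 s read after ATP addition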
Large screens that a line does not name were inactive. The list is not random: actives were taken first. Their share in the collection is about 2.4%.

CN(Cc1nccn1C)C(=O)c1ccc2nc(Cc3ccccc3F)oc2c1	M1 antag 48.0
O=C(O)c1ccc(N/N=C/c2cn(Cc3ccc(F)cc3)c3ccccc23)cc1	none
COC(=O)c1cc2sccc2n1Cc1nc(-c2ccc(OC)cc2)oc1C	none
Cn1nc(-c2ccc(N3CCN(CCO)CC3)c([N+](=O)[O-])c2)c2ccccc2c1=O	none
CCN(CC)C(=O)C1=C(C)N(Cc2ccc(OC)cc2)C(=O)C(CC(=O)NCCc2ccccn2)C1 (stereo unspecified)	none
CCOc1cc(/C=C2\SC(=S)N(C(C(=O)O)c3ccccc3)C2=O)ccc1O (stereo unspecified)	CHO-K1 Ca ag 28.8, CHRM1 agonist 19.1
Cc1ncc(C[n+]2csc(CCOC(=O)C34CC5CC(CC(C5)C3)C4)c2C)c(N)n1	none
COc1cc(/C=C2\SC(=S)N(c3cccnc3)C2=O)ccc1O	CHO-K1 Ca ag 18
O=C(Nc1cccc(C(F)(F)F)c1)C1CCN(S(=O)(=O)c2ccc(N3CCCC3=O)cc2)CC1	CHO-K1 Ca ag 16
Cc1ccc(S(=O)(=O)Nc2cc(=O)[nH]c(SCc3ccc(Cl)cc3)n2)cc1	CHRM1 agonist 39.0
COc1ccc(/C=N/NC(=O)/C(=C/c2ccccc2)CCO)cc1	CHRM1 PAM 29
CCCn1c(N)c(N(CCOC)C(=O)COC(=O)CSc2cc(C)c3ccccc3n2)c(=O)[nH]c1=O	none
CC[N+](C)(C)CCN(Cc1ccc(Cl)cc1)c1ccccn1	M1 antag 80
O=C(O)c1ccc(CN2C(=O)c3ccc(Oc4ccc([N+](=O)[O-])cc4)cc3C2=O)cc1	none
Cc1ccc(O)c(C(=O)c2cc(C#N)c(=O)n(-c3nccs3)c2)c1	CHO-K1 Ca ag 40, CHRM1 agonist 22
COc1ccc(Cl)cc1Cn1c(C)c(C(=O)NCc2cccc(Cl)c2)sc1=O	none
C=Cc1ccc(Cn2c(C)c(C(=O)NCCC#N)sc2=O)cc1	none
COc1ccc(CCN2CC(O)=C(c3nc4ccccc4c(=O)[nH]3)C2=N)cc1OC	CHO-K1 Ca antag 30
COc1cc(NC(=S)N2CCN(C)CC2)cc(OC)c1	none
CO/N=C(\C(=O)O)c1csc(NN=C(C)C)n1	none
CSc1cccc(NC(N)=O)c1	none
COc1ccccc1CNC(=O)CN(C)CC(=O)Nc1ccccc1Br	none
CCOC(=O)Cc1nnc(NC(=O)CSc2ccc(C)cc2)s1	CHRM1 agonist 19
Cc1nc2ccccc2c(=O)n1/N=C/c1cn[nH]c1-c1ccccc1	none
CC(=O)NNC(=O)C(O)(c1ccccc1)c1ccccc1	none
Cc1cc(/C=C(\C#N)C(N)=O)c(C)n1-c1ccc(N2CCOCC2)c([N+](=O)[O-])c1	CHRM1 agonist 34.4
C=CCN(C)CC/C=C1\c2ccccc2CSc2ccccc21	M1 antag 91
CCOc1ccc(N2CC(O)=C(c3nc4ccccc4c(=O)[nH]3)C2=N)cc1	none
O=S(=O)(c1ccc(Cl)cc1)c1snnc1-c1ccccc1	M1 antag 37.4
CN(Cc1ccccc1)CC1CCCN(CCc2ccccc2F)C1 (stereo unspecified)	none
COc1ccc(NC(=O)C2CCN(S(C)(=O)=O)CC2)c(OC)c1	none
COc1ccccc1-c1csc(Nc2ccc(Oc3ccccc3)cc2)n1	none
CCOC(=O)C1CCCN(C(=O)c2ccc(CS(=O)(=O)c3ccc(C)cc3)o2)C1 (stereo unspecified)	CHRM1 agonist 56
CCCCC(Nc1ncnc2ccccc12)C(=O)O (stereo unspecified)	none
CC1(C)Cc2cccc(OCC(=O)NCc3ccccc3F)c2O1	M1 antag 29.0
O=C(CN1C(=O)S/C(=C/c2cccs2)C1=O)N1CCOCC1	M1 antag 38
O=C(NCCCN1C(=O)c2ccccc2C1=O)OCc1ccccc1	none
O=C(Nc1ccc(Nc2ccccc2)cc1)Nc1ccccc1Cl	none
COC(=O)c1ccc(C23CC4(C2)[C@H](CN(C)[C@@H]4c2ccccc2)C3c2ccc(Cl)nc2)cc1 (stereo partly specified)	M1 antag 70
CCOc1ccc(CCNS(=O)(=O)c2ccc3c(c2)oc(=O)n3C)cc1OCC	CHO-K1 Ca ag 15
COc1ccccc1OCCC(=O)Nc1cccc(S(=O)(=O)N2CCOCC2)c1	none
O=c1c(O)c(-c2cccs2)oc2ccc(Cl)cc12	CHO-K1 Ca ag 77, CHRM1 agonist 144, M1 antag 62
Cc1ccc2sc(N3CCN(CCNC(=O)c4ccco4)CC3)nc2c1C	CHO-K1 Ca ag 20
O=C(Nc1cc(S(=O)(=O)N2CCOCC2)ccc1Cl)c1cc([N+](=O)[O-])ccc1Cl	none
Cc1ccc(C(=O)N2CCN(C/C=C/c3ccccc3)CC2)cc1S(=O)(=O)N1CCOCC1	M1 antag 73
O=C(c1ccc2c(c1)OCO2)C1CCCN(Cc2ccc(OC(F)F)cc2)C1 (stereo unspecified)	M1 antag 91
Cc1ccc(C2(C)NC(=O)N(CC(=O)Nc3cccnc3Cl)C2=O)cc1 (stereo unspecified)	none
COc1ccc(O)c(/C=N/n2c(-c3ccco3)csc2=Nc2cccnc2)c1	CHO-K1 Ca antag 28
O=C(CNC1CCN(Cc2ccccc2)CC1)Nc1ccc(S(=O)(=O)N2CCCCC2)cc1	M1 antag 44.3
CCCNC(=S)NC1CCCC1	M1 antag 38
COc1ccc(C(CNC(=O)c2cc(S(=O)(=O)NCc3ccccc3)ccc2C)N2CCOCC2)cc1 (stereo unspecified)	CHO-K1 Ca antag 28
CC(=O)Nc1ccc(S(=O)(=O)N2CCC3(CC2)CC(=O)c2ccccc2O3)cc1	M1 antag 32
CN1C(=S)N(c2cccnc2)C(=O)/C1=C\c1ccc(N(C)C)cc1	CHO-K1 Ca ag 21, CHRM1 agonist 39, M1 antag 44
CCOC(=O)C1(Cc2ccc(Cl)cc2)CCN(C(C)Cc2ccc(O)c(OC)c2)CC1 (stereo unspecified)	M1 antag 39
CCc1nc2c(OCC(=O)N3CCOCC3)cccn2c1N(C=O)Cc1ccccc1	none
COc1ccc(CC(C)N2CCN(Cc3ccccc3)CC2)cc1OC (stereo unspecified)	none
C[C@H](CO)N1C[C@H](C)[C@@H](CN(C)S(=O)(=O)c2cccs2)Oc2ccc(NC(=O)Nc3ccc4c(c3)OCO4)cc2C1=O	M1 antag 41
Cc1ccccc1S(=O)(=O)N(C)C[C@@H]1OCc2cnnn2CCCC(=O)N([C@@H](C)CO)C[C@@H]1C	none
CCCNC(=O)C1(C)CCN1C(=O)Cc1ccc(C(C)(C)C)cc1 (stereo unspecified)	none
O=C(COC(=O)COc1ccccc1)NCc1ccccc1	CHO-K1 Ca ag 19
ON(CCc1ccccn1)CCc1ccccn1	none
CC1(C)OC(=O)C2=C(C[C@@H](C3CCCC3)O[C@H]2CCc2cccc(Cl)c2)O1	none (no result: CHRM1 agonist, CHRM1 PAM, M1 antag)
O=C(Nc1ccc(S(=O)(=O)NCc2ccccc2)cc1)Nc1ccc2c(c1)OCO2	M1 antag 27
Cc1noc(C)c1S(=O)(=O)Nc1ccc2c(c1)C(=O)N([C@H](C)CO)C[C@H](C)[C@@H](CN(C)C(=O)Nc1ccc3c(c1)OCO3)O2	none

Compound activity: PubChem, The Scripps Research Institute Molecular Screening Center
